The sample as a whole holds a higher share of hits than the screen did.
ST2 IL33 inh – IL1RL1 inhibition; AlphaLISA ST2-Fc/biotin-IL-33 interaction, 1 h; inhibition, % for hits at 17 µM; 78,000 compounds, 2.3% hits; AID 1259354; in the data active = inhibition above about 30%
Target sequence (Q01638 whole entry, looked up): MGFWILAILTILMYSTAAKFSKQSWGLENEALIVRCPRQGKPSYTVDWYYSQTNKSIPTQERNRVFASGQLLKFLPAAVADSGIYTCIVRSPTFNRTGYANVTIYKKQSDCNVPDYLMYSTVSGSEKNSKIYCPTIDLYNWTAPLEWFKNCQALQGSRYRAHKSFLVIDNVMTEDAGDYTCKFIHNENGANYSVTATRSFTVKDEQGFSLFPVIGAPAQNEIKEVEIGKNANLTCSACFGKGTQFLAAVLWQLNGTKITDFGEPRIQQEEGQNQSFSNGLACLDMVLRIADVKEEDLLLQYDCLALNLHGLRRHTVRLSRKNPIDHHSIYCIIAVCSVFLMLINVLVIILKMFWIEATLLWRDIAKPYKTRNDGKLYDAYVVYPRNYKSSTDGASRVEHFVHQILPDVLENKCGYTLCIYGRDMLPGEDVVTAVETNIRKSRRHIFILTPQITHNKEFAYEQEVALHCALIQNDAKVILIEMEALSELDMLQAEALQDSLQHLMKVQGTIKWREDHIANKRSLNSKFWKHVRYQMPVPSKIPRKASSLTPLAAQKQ
The depositor's hits bear a star; i = inactive; ! = a repeat was not active.

SMILES	ST2 IL33 inh
Cc1ccc(-c2nnc([C@H]3CCN(Cc4ccc(N(C)C)cc4)C3)o2)cc1	i
CC(C)c1cc(C2CCN(Cc3cnc[nH]3)CC2)[nH]n1	i
Cc1ccc(-n2c(SCC(=O)N3CCc4ccccc43)nc3c(c2=O)SCC3)cc1	97%*!
Cc1ccccc1NCC(=O)c1ccc([N+](=O)[O-])cc1	48%*
Cc1nn(-c2ccccc2)c(Cl)c1C(=O)Nc1cccc(Cl)c1	i
C=C(C)Cn1c(CCNC(=O)Cc2ccccc2)nc2ccccc21	i
O=C1NCCCC[C@@H]1NC1CCN(c2cccc(NS(=O)(=O)c3ccc(F)cc3)c2)CC1	i
O[C@@H]1C[C@@H](c2nc(-c3ccc4c(c3)OCO4)no2)N(Cc2ccc(Cl)cc2)C1	i
N#Cc1ccc(-c2ccccc2)nc1SCC(=O)c1ccc(O)c(O)c1	i
C=CCn1c(Cl)nc2c1c(=O)n(C)c(=O)n2C	i
CCOc1ccc(S(=O)(=O)N=C2C=C(Nc3ccccc3)C(=O)c3ccccc32)cc1	87%*
CCCc1nc(C)cc(N2CCC(N(C)C)C2)n1 (configuration not stated)	i
O=C1CCCN1CCCn1ccnc1-c1cccc(-n2cccn2)c1	i
Cc1nc2c(ccc3nc(NC(=O)c4ccccc4)sc32)s1	i
COc1ccc(-c2cc(C(F)(F)F)nc(N)n2)cc1OC	i
CC1(c2ccccc2)OC(=O)C(=Cc2ccc(O)cc2)C(=O)O1 (configuration not stated)	i
CC(C)Cn1nc(-c2ccccc2)c2ccccc2c1=O	i
CC(C)(CC(=O)O)CC(=O)N1Cc2[nH]cnc2C[C@H]1c1nc(-c2ccc3c(c2)OCO3)no1	i
CN1CCC(N2C[C@H](O)C[C@H]2c2nc(Cc3ccc(F)cc3Cl)no2)CC1	31%*
O=C1/C(=C/c2ccc(Cl)c([N+](=O)[O-])c2)Sc2ccccc21	i
Cc1[nH]nc2c1C(c1c(F)cccc1F)C(C#N)=C(N)O2 (configuration not stated)	32%*
COC(=O)C1CCN(C(c2ccccc2)c2sc3nc(C)nn3c2O)CC1 (configuration not stated)	i
O=[N+]([O-])c1nn(-c2ccccc2)[n+]([O-])c1N1CCCCCC1	i
Cc1[nH]nc(-c2ccccc2)c1Br	i
CN(C)C(=O)c1ccccc1-c1cccc(Cl)c1	i
SMILES	ST2 IL33 inh
Cc1noc(-c2ccc(N(C)Cc3cccnc3)nc2)n1	i
COc1ccccc1C(CC(=O)O)c1ccc2c(c1)OCO2 (configuration not stated)	i
CC(=O)N1CCn2nc(C(=O)NCCc3sccc3C)cc2C1	i
CCOc1ccccc1CN1CCSCC1	31%*
Nc1nc(-c2ccccc2)c(C(=O)Nc2ccc(F)c(Cl)c2)s1	i
Cc1ccccc1Cn1cc(C(=O)Nc2ccc(F)c(F)c2F)ccc1=O	i
COc1ccc(NC(=O)c2noc3c2CCCCC3)cc1	i
COc1ccc(C(=O)N2C[C@@H](O)[C@H](NCCc3ncccc3C)C2)cc1	i
CCOC(=NC(=NS(C)(=O)=O)c1ccccc1)SC	i
CCN(CC)S(=O)(=O)c1ccc(C(=O)N=c2sc3ccccc3n2C)cc1	i
CC(C)N1CCC[C@H]1c1nc(-c2ccc(-n3ccnc3)nc2)no1	35%*
CCc1ccc(CN2CCCC(CO)C2)cc1 (configuration not stated)	i
CC(C)(C)c1ccc(S(=O)(=O)Nc2ccccn2)cc1	i
COc1ccc(C(=O)N2CCN(S(=O)(=O)c3cc4c5c(c3)CCN5C(=O)CC4)CC2)c(OC)c1	i
NS(=O)(=O)c1ccc(N=Cc2ccc(O)cc2)cc1	i
CCOC(CCNC(=O)c1cc2cc3ccc(OC)cc3nc2s1)OCC	i
Cc1ccc(C(=O)Nc2cc3cc(Br)ccc3oc2=O)cc1	i
CN(CC1CCN(CCc2ccc(F)cc2)CC1)C(=O)/C=C/c1cnn(C)c1	i
COCCCNC(=O)c1c(NC(=O)c2ccc([N+](=O)[O-])cc2)sc2c1CCCC2	i
COc1ccc(NC(=O)NC[C@H]2O[C@@H](CO)[C@@H](O)C2N2CCN(c3ccccc3)CC2)cc1 (some centres not stated)	i
C(=C\c1cc(/C=C/c2ccccc2)ncn1)/c1ccccc1	i
Cc1cccc(OCC(=O)Nc2cccc(C(=O)c3ccccc3)c2)c1	i
COc1coc(C(=O)Nc2cnc3n2CCCC3)cc1=O	i
COc1cc(/C=C2\C(=O)N(c3ccccc3)N=C2C)cc(Br)c1O	i
CC1=C(C#N)C(=O)NC(=O)/C1=C\c1ccc(-c2cccc([N+](=O)[O-])c2)o1	30%*
SMILES	ST2 IL33 inh
COc1ccc(OC)c(C2CCN(c3cc(OC)ncn3)C2)c1 (configuration not stated)	i
Cc1ccc(C2=NNC3(S2)C(=O)Nc2ccc(C)cc23)cc1 (configuration not stated)	44%*
CCCN(CCC)S(=O)(=O)c1cccc2nonc12	i
O=C(c1ccccc1)c1cc(Br)ccc1O	i
CCC(=O)N1N=C(C)CC1(O)c1cccnc1 (configuration not stated)	i
O=C(CN1C(=O)/C(=C\c2ccc(Cl)cc2)Sc2ccccc21)NCCN1CCOCC1	30%*
COc1ccc(-c2nn(-c3ccccc3C)cc2CNCCN2CCOC2=O)cc1F	i
Cc1ccc2nsnc2c1NC(=O)COc1ccccc1[N+](=O)[O-]	32%*
COc1ccc(C(=O)Nc2c3c(nn2-c2ccc(F)cc2)CS(=O)C3)cc1 (configuration not stated)	i
N#CC(C#N)=C1C(Cl)=C(N2CCCCC2)c2ccccc21	82%*
CNC(=O)c1ccc(CN2CCCC(Nc3ccc(F)cc3)C2)o1 (configuration not stated)	36%*
O=C(Nc1cccc(Cl)c1)C(O)c1ccccc1 (configuration not stated)	i
COc1cc(C2NCC(c3ccc([N+](=O)[O-])cc3)O2)ccc1O (configuration not stated)	i
O=c1oc2ccccc2cc1-c1nc(-c2ccc([N+](=O)[O-])cc2)n[nH]1	i
CCOc1ccc2nc(NC(=O)C3CCCCC3)sc2c1	i
CC(CC1CCCCC1)NCCS(=O)(=O)N(C)C (configuration not stated)	i
O=C1OC(c2ccc(Br)cc2)=N/C1=C\c1ccccc1	i
Cc1ccc(C2CC(c3ccccc3)Nc3nc(N)nn32)cc1 (configuration not stated)	i
Fc1ccc(C2Oc3ccccc3C3=C2C(c2ccccc2)n2ncnc2N3)cc1 (configuration not stated)	i
Cc1ccccc1/C=C1\Sc2ccccc2N(CC(=O)NC(C)c2ccccc2)C1=O (configuration not stated)	32%*
COc1ccc(C)cc1N(CC(=O)Nc1cccnc1)S(C)(=O)=O	i
CCc1nnc(NC(=O)COc2ccc(C)cc2)s1	i
COc1ccc(C=NS(=O)(=O)c2ccccc2)cc1OC	i
O=C(CN1C(=O)CSc2ccc(S(=O)(=O)N3CCCCC3)cc21)NCCN1CCCC1	i
COc1ccc(-c2cc3cc(Br)ccc3oc2=O)cc1	i
